# ± gives the standard deviation of the averaged measurements.
# How the values were obtained:
# DLD1 [1] = assay: cell viability (CellTiter-Glo) relative to plate median (fraction of plate median); higher = more viable cells; conditions: 5 µM; treatment time 24 h; reporter: 7TFP
# Procedure, shortened: (§1)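 On parallel plates, a Tecan F500 reader recorded either firefly luciferase or CellTiterGlo luminescence. The plates held colorectal cancer cells stably transduced with lentiviral TCF/Wnt firefly luciferase reporters (7TFP or TCF4/Wnt), seeded in 384-well format and treated 24 h later with library compounds at a final 5 µM for 24 h. Per-well signals were normalised to the plate median (webcellHTS2, additive, no log transformation), and two independent replicates were averaged.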
# HCT116 = assay: as above; conditions: 5 µM; treatment time 24 h; reporter: TCF4/Wnt
# Procedure, shortened: as §1
# SW480 [2] = assay: as above; conditions: 5 µM; treatment time 24 h; reporter: 7TFP
# Procedure, shortened: as §1
# DLD1 [3] = assay: TCF/Wnt firefly luciferase reporter signal relative to plate median (fraction of plate median); higher = higher Wnt reporter signal; conditions: 5 µM; treatment time 24 h; reporter: 7TFP
# Procedure, shortened: as §1
# SW480 [4] = assay: as above; conditions: 5 µM; treatment time 24 h; reporter: 7TFP
# Procedure, shortened: as §1
Compound,cell viability (DLD1 [1]),cell viability (HCT116),cell viability (SW480 [2]),TCF/Wnt firefly luciferase reporter signal (DLD1 [3]),TCF/Wnt firefly luciferase reporter signal (SW480 [4])
OCc1cccnc1,0.978 ± 0.088,1.05 ± 0.17,0.934 ± 0.016,0.988 ± 0.12,0.917 ± 0.017
CC1=C(C(=O)O)N2C(=O)[C@@H](NC(=O)[C@H](N)c3ccccc3)[C@H]2SC1,1 ± 0.065,1.02 ± 0.082,0.983 ± 0.025,0.991 ± 0.056,1.015 ± 0.0071
CCCC1O[C@@H]2C[C@H]3[C@@H]4CCC5=CC(=O)C=C[C@]5(C)[C@H]4[C@@H](O)C[C@]3(C)[C@]2(C(=O)CO)O1 (stereo not given in full),1.03 ± 0.014,0.938 ± 0.1,0.912 ± 0.015,1.09 ± 0.071,0.81 ± 0.04
CNCc1ccccc1,1.03 ± 0.014,1.125 ± 0.0071,1.03 ± 0.021,1.03 ± 0.067,1.045 ± 0.0071
CC(=O)O[C@H]1CC[C@]2(C)[C@H]3CC=C4[C@@H]5CC(C)(C)CC[C@]5(C(=O)O)CC[C@@]4(C)[C@]3(C)CC[C@H]2C1(C)C,1.06 ± 0.05,1.11 ± 0.11,1.02 ± 0.033,1.03,1.03 ± 0.021
C=C(C)[C@@H]1CC[C@]2(CO)CC[C@]3(C)[C@H](CC[C@@H]4[C@@]5(C)CC[C@H](O)C(C)(C)[C@@H]5CC[C@]43C)[C@@H]12,0.995 ± 0.064,0.973 ± 0.053,0.978 ± 0.027,1.135 ± 0.0071,1.045 ± 0.0071
CCN(CC)CCNc1ccc(CO)c2sc3ccccc3c(=O)c12,1.1 ± 0.028,1.02 ± 0.014,0.995 ± 0.0057,1.16 ± 0.18,0.988 ± 0.1
CCCCCCCCCCC[C@@H](C[C@@H]1OC(=O)[C@H]1CCCCCC)OC(=O)[C@H](CC(C)C)NC=O,0.83 ± 0.15,1.03 ± 0.12,0.972 ± 0.018,1.01 ± 0.13,0.933 ± 0.023
COc1ccnc(C[S+]([O-])c2nc3cc(OC(F)F)ccc3[nH]2)c1OC (stereo not given),0.961 ± 0.0042,1.03 ± 0.014,0.974 ± 0.036,1.06 ± 0.05,1.05 ± 0.071
CCCOc1ccc2[nH]c(NC(=O)OC)nc2c1,0.979 ± 0.011,1.08 ± 0.2,1.13 ± 0.071,0.959 ± 0.21,0.957 ± 0.035
O=C(O)COCCN1CCN(C(c2ccccc2)c2ccc(Cl)cc2)CC1 (stereo not given),0.94 ± 0.054,0.896 ± 0.05,0.955 ± 0.024,1.04 ± 0.035,0.915 ± 0.033
CC(=O)Oc1ccc(O)cc1,1.03 ± 0.021,1.08 ± 0.035,1.04 ± 0.014,1.07 ± 0.042,1.035 ± 0.0071
CCSC(=N)N,0.954 ± 0.046,0.948 ± 0.073,0.9995 ± 0.00071,0.99 ± 0.028,0.963 ± 0.031
C[C@H]1[C@H](C)CC[C@]2(C(=O)O)CC[C@]3(C)C(=CC[C@@H]4[C@@]5(C)C[C@@H](O)[C@H](O)[C@@](C)(CO)[C@@H]5CC[C@]43C)[C@H]12,1.04 ± 0.072,1.1 ± 0.15,1.1 ± 0.021,0.974 ± 0.093,1.05 ± 0.035
CC(=O)O[C@H]1CC[C@@]2(C)[C@@H](CC[C@@H]3[C@@H]2CC(=O)[C@]2(C)[C@@H]4[C@H](C[C@@H]32)O[C@]2(CC[C@@H](C)CO2)[C@H]4C)C1,0.907 ± 0.018,0.934 ± 0.047,0.9615 ± 0.0035,0.858 ± 0.038,0.995 ± 0.16
CCc1c(O)cc(C(C)CC)oc1=O (stereo not given) [Germicidin],1.02 ± 0.014,0.92 ± 0.034,0.965 ± 0.05,0.946 ± 0.16,1.06 ± 0.09
C[C@H](CS)C(=O)N1CCC[C@H]1C(=O)O,1.04 ± 0.097,1.02 ± 0.1,1.09 ± 0.014,1.04 ± 0.042,1.06 ± 0.021
CC1(C)S[C@@H]2[C@H](NC(=O)C(C(=O)O)c3ccccc3)C(=O)N2[C@H]1C(=O)O (stereo not given in full),0.912 ± 0.073,0.9345 ± 0.0064,0.9405 ± 0.005,0.999 ± 0.13,1.05 ± 0.021
CC1(C)[C@@H](O)CC[C@]2(C)[C@H]3C(=O)C=C4[C@@H]5C[C@@](C)(C(=O)O)CC[C@]5(C)CC[C@@]4(C)[C@]3(C)CC[C@@H]12,1.01 ± 0.059,1.03 ± 0.098,1.05 ± 0.057,1.04 ± 0.22,1.12 ± 0.13
CN[C@H](CC(=O)O)C(=O)O,0.99 ± 0.028,0.966 ± 0.049,0.957 ± 0.0042,1.02 ± 0.014,0.85 ± 0.045
NC(N)=O,1.03 ± 0.014,0.988 ± 0.088,0.999 ± 0.044,0.898 ± 0.0028,0.934 ± 0.076
COc1cc(/C=C/C(=O)O)cc(OC)c1OC,0.983 ± 0.016,0.961 ± 0.015,0.903 ± 0.056,0.827 ± 0.072,0.972 ± 0.0028
CCCc1nc(C)c2c(O)nc(-c3cc(S(=O)(=O)N4CCN(CC)CC4)ccc3OCC)nn12,0.948 ± 0.022,1.02 ± 0.061,0.9505 ± 0.005,1.05 ± 0.021,1.07 ± 0.042
CC(C)CCCCCCCCC1CC(=O)NC(CCC(=O)O)C(=O)NC(CC(C)C)C(=O)NC(CC(C)C)C(=O)NC(C(C)C)C(=O)NC(CC(=O)O)C(=O)NC(CC(C)C)C(=O)NC(CC(C)C)C(=O)O1 (stereo not given) [Surfactin B1],0.959 ± 0.072,0.925 ± 0.018,0.962 ± 0.038,0.92 ± 0.21,1.01 ± 0.015
O=C1NC(Cc2ccc(O)cc2)C(=O)N2CCCC12 (stereo not given) [cyclo(prolyltyrosyl)],0.9655 ± 0.0021,0.95 ± 0.023,1.025 ± 0.0071,0.998 ± 0.2,0.887 ± 0.05
CCC/C=C1\OC(=O)C2=C1CCC=C2,0.992 ± 0.083,0.973 ± 0.0028,0.9545 ± 0.00071,0.948 ± 0.1,0.967 ± 0.061
O=C1CN(/N=C/c2ccc(-c3ccc([N+](=O)[O-])cc3)o2)C(=O)N1,0.999 ± 0.044,0.9895 ± 0.005,0.97 ± 0.018,1 ± 0.042,1.02 ± 0.014
COc1ccc2c(c1)OCC(Cc1ccc(OC)c(OC)c1)C2=O (stereo not given),0.995 ± 0.05,1.1 ± 0.092,1.02 ± 0.044,0.997 ± 0.15,1.035 ± 0.0071
C=C1C(=O)O[C@H]2C[C@@H]1C(OC(C)=O)C/C(C)=C/CC/C(C)=C/CC[C@@]2(C)O (stereo not given in full),0.888 ± 0.067,0.999 ± 0.058,1.06 ± 0.014,0.885 ± 0.13,0.892 ± 0.0092
CC(=O)N(O)CCCCCNC(=O)CC(O)(CC(=O)NCCCCCN(O)C(C)=O)C(=O)O [Arthrobactin],0.989 ± 0.03,1.06 ± 0.057,1.03 ± 0.049,0.976 ± 0.12,1.06 ± 0.028

# Reference: the supplement of paper PMC6522484
